# Results: PubChem BioAssay (NCATS)
# A number with no mark means an inactive call. Inconclusive results are not listed. Entries that show only a call come without a potency. Calls of active or inactive are those of the source. Calls come from the whole dose curve; as a rule, active = well fitted curve in the direction sought with a large enough effect; inconclusive = small, poorly fitted or top-dose-only effect, or another doubt; inactive = no such curve, though single readings can be large; an effect the other way counts as inactive or inconclusive. Where a SMILES comes first, the peptide text is derived from it. [ ]: non-standard residue; d: D form. The star is where a group is joined. Dolaproine = CO[C@@H]([C@@H]1CCCN1)[C@@H](C)C(=O)O; Dil = CC[C@H](C)[C@H](NC)[C@@H](CC(=O)O)OC; Doe = c1ccc(C[C@H](N*)c2nccs2)cc1; Aib = CC(C)(N)C(=O)O
# Legend:
# [1] = biological target: Calcium and integrin-binding protein 1 (Homo sapiens) (UniProt Q99828); experiment: Primary qHTS for Identification of Calcium Integrin Binding Protein 1 (CIB1) Competitor (AID 1508620);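 note: GST tagged CIB1 binding a fluorescein labelled alphaIIb integrin peptide tracer; top concentration of the series differs between compounds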
# Method in brief: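 Fluorescence polarization competition: CIB1-GST (1 uM final) preincubated with compound 15 min at room temperature, then FITC-labeled alphaIIb peptide (100 nM final) added for another 15 min. Polarization read at Ex 480/Em 540.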
# [2] = biological target: Glutathione peroxidase 1 (Homo sapiens) (UniProt P07203); experiment: Primary qHTS Assay for Inhibitors of Recombinant Selenoprotein Glutathione Peroxidase 1 (GPX1) (AID 1845191); note: nearly all actives have a fitted effect of over 65% in size
# Method in brief: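 Recombinant GPX1 (10 nM final) was preincubated with compound for 30 min at room temperature, then reacted with 1 mM GSH, 0.5 mM CHP, 0.5 mM NADPH and 100 nM glutathione reductase; NADPH fluorescence (340/450 nm) was read at 0 and 15 min.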
# [3] = biological target: Phospholipid hydroperoxide glutathione peroxidase GPX4 (Homo sapiens) (UniProt P36969); experiment: Primary qHTS Assay for Inhibitors of Recombinant Selenoprotein Glutathione Peroxidase 4 (GPX4) (AID 1845192); note: nearly all actives have a fitted effect of over 65% in size
# Method in brief: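 GR-coupled readout: 100 nM GR, 1 mM GSH, 0.5 mM NADPH; NADPH fluorescence (ex 340/em 450 nm) read at t=0 and after 15 min RT. GPX4 200 nM, preincubated 30 min with compound; substrate 0.5 mM CHP.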
# [4] = Primary fluorescence-based thiol-reactive (MSTI) qHTS assay for identification of artifact compounds. (AID 1845221); note: nearly all actives have a fitted effect of over 65% in size; note: potency is the fitted concentration of half-maximal effect
# Method in brief: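 Compounds were incubated 1 h at room temperature in the dark with the MSTI probe (4 uM) in PBS pH 7.4, 2% DMSO. Signals were normalized between Acetyl-MSTI and MSTI.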
# [5] = tested on: Nanoluciferase (engineered Oplophorus gracilirostris luciferase); experiment: Primary Nanoluciferase (NLuc) qHTS assay for identification of artifact compounds. (AID 1845222)
# Method in brief: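 Luminescence read-out of secreted NLuc in S16 cell conditioned medium (1:55); compounds tested with 15 min RT preincubation, then Nano-Glo substrate 1:100, 5 min. % inhibition vs no-enzyme and DMSO controls, 4-parameter Hill fit.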
# HaCat = experiment: Cytotoxic Profiling of Annotated Libraries Using Quantitative High-Throughput Screening (AID 1296008); details: Five cell lines viability, CellTiter-Glo ATP luminescence, 48-72 h; max response: active compounds read low; note: nearly all actives have a fitted effect of over 60% in size; note: potency is the fitted concentration of half-maximal effect
# Method in brief: (§1)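 Compounds were pin-transferred onto cells and incubated 48 or 72 hr at 37 degree Celsius, 95% humidity. CellTiter-Glo was added, plates sat 10 min at room temperature, then ATP-coupled luminescence was imaged as the viability read-out.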
# NIH3T3 = experiment: as above; details: Five cell lines viability, CellTiter-Glo ATP luminescence, 48-72 h; max response: active compounds read low
# Method in brief: as §1
# CAOV3 = experiment: Primary qHTS to identify gynecologic anti-cancer compounds using libraries of approved drugs and bioactive compounds (AID 1345084); details: Gynecologic cancer cell panel viability, ATPlite luminescence, 48 h; series mostly up to 57.5 µM; note: nearly all actives have a fitted effect of over 55% in size; note: potency is the fitted concentration of half-maximal effect
# Method in brief: (§2)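 Luminescence from the ATPlite ATP-monitoring reagent indicates viable cell number; lower signal means cytotoxicity. Cells received compound 16 h after seeding and were exposed for 48 h across five concentrations.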
# Hek293T = experiment: as above; details: Gynecologic cancer cell panel viability, ATPlite luminescence, 48 h, control line for the selectivity index; series mostly up to 57.5 µM
# Method in brief: as §2
# [6] = tested on: Zika virus NS2B-NS3 protease (linked construct); experiment: Primary screen NINDS Rhodamine qHTS for Zika virus inhibitors (AID 1347160); note: nearly all actives have a fitted effect of over 55% in size; note: potency is the fitted concentration of half-maximal effect
# Method in brief: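 Percent inhibition, normalized to uninhibited and enzyme-free controls, is fitted to a 4-parameter Hill equation. Fluorescence change comes from a 15-min cleavage of 1.5 microM bis-peptide Rhodamine110 substrate by 25 nM linked NS2B-NS3 at room temperature.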
# [7] = Primary redox qHTS assay for identification of artifact compounds. (AID 1845223)
# Method in brief: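 Amplex Red (25 uM) and HRP (250 mU/mL) in HBSS, with compounds for 15 min, then 250 uM DTT for 30 min, room temperature, dark. Fluorescence 525/598 nm read; normalized to DMSO and 10 uM DA3003; Hill fit.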
# C33A = experiment: Primary qHTS to identify gynecologic anti-cancer compounds using libraries of approved drugs and bioactive compounds (AID 1345084); details: Gynecologic cancer cell panel viability, ATPlite luminescence, 48 h; series mostly up to 57.5 µM; note: nearly all actives have a fitted effect of over 55% in size; note: potency is the fitted concentration of half-maximal effect
# Method in brief: as §2
# CASKI = experiment: as above; details: Gynecologic cancer cell panel viability, ATPlite luminescence, 48 h; series mostly up to 57.5 µM
# Method in brief: as §2
# Es-2 = experiment: as above; details: Gynecologic cancer cell panel viability, ATPlite luminescence, 48 h; series mostly up to 57.5 µM
# Method in brief: as §2
# JEG-3 = experiment: as above; details: Gynecologic cancer cell panel viability, ATPlite luminescence, 48 h; series mostly up to 57.5 µM
# Method in brief: as §2
# OV90 = experiment: as above; details: Gynecologic cancer cell panel viability, ATPlite luminescence, 48 h; series mostly up to 57.5 µM
# Method in brief: as §2
# PA-1 = experiment: as above; details: Gynecologic cancer cell panel viability, ATPlite luminescence, 48 h; series mostly up to 57.5 µM
# Method in brief: as §2
# Tov-21-G = experiment: as above; details: Gynecologic cancer cell panel viability, ATPlite luminescence, 48 h; series mostly up to 57.5 µM
# Method in brief: as §2
# Tov112D = experiment: as above; details: Gynecologic cancer cell panel viability, ATPlite luminescence, 48 h; series mostly up to 57.5 µM
# Method in brief: as §2
# [8] = biological target: Luciferin 4-monooxygenase (Photinus pyralis) (UniProt P08659); experiment: Primary firefly luciferase (FLuc) qHTS assay for identification of artifact compounds. (AID 1845220); details: outcome: dose series up to 54.1 µM unless noted; note: nearly all actives have a fitted effect of over 60% in size
# Method in brief: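 qHTS, 15 min compound preincubation with substrate (10 uM luciferin, 10 uM ATP) at RT, then 10 nM FLuc; 5 min; luminescence; % inhibition vs no-enzyme/DMSO controls, 4-parameter Hill fit.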
# Glutathione peroxidase 1 (Homo sapiens), sequence (P07203 whole entry, looked up): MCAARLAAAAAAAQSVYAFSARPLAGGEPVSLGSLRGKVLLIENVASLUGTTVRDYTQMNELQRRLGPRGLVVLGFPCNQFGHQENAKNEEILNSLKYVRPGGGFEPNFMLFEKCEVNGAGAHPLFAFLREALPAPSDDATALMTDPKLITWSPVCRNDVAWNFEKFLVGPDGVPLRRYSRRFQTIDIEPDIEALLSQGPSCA
# Phospholipid hydroperoxide glutathione peroxidase GPX4 (Homo sapiens), sequence (P36969 whole entry, looked up): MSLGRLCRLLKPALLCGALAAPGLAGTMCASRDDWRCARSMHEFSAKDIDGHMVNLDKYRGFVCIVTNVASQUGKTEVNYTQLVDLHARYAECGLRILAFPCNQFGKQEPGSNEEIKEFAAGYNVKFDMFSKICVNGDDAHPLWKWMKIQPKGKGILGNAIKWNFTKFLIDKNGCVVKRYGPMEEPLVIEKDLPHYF
# Calcium and integrin-binding protein 1 (Homo sapiens), sequence (Q99828 whole entry, looked up): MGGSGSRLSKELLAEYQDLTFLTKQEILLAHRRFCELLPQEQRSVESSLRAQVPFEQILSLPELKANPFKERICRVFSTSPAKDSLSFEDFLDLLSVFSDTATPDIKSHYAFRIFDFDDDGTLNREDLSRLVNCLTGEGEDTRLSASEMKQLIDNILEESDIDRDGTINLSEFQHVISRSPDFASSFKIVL
compound,measurement,setting,value
CC[C@H](C)[C@@H]([C@@H](CC(=O)N1CCC[C@H]1[C@H](OC)[C@@H](C)C(=O)N[C@@H](Cc1ccccc1)c1nccs1)OC)N(C)C(=O)[C@@H](NC(=O)C(C)(C)N)C(C)C (H-[Aib]V[Dil][Dolaproine]-Doe),Potency,[1],inactive
same,Potency,[2],inactive
same,Potency,[3],inactive
same,Potency,[4],inactive
same,Potency,[5],inactive
same,outcome,HaCat,inactive
same,max response,NIH3T3,-54.1%
same,Potency,CAOV3,inactive
same,Potency,Hek293T,inactive
O=C(N[C@H]1CN2CCC1CC2)c1cc2cccc(Cl)c2s1,Potency,[6],inactive
same,Potency,[1],inactive
same,Potency,[2],inactive
same,Potency,[3],inactive
same,Potency,[4],inactive
same,Potency,[5],inactive
same,Potency,[7],inactive
same,max response,HaCat,-4.19%
same,Potency,C33A,inactive
same,Potency,CASKI,inactive
same,Potency,Es-2,inactive
same,Potency,Hek293T,inactive
same,Potency,JEG-3,inactive
same,Potency,OV90,inactive
same,Potency,PA-1,inactive
same,Potency,Tov-21-G,inactive
same,Potency,Tov112D,inactive
COc1ccc(CCNCc2ccc(OC)c3ccccc23)cc1,Potency,[6],inactive
same,Potency,[1],inactive
same,Potency,[2],inactive
same,Potency,[3],inactive
same,Potency,[4],inactive
same,Potency,[5],inactive
same,Potency,[7],inactive
same,max response,NIH3T3,-21.8%
same,Potency,C33A,inactive
same,Potency,CAOV3,inactive
same,Potency,CASKI,inactive
same,Potency,Es-2,inactive
same,Potency,Hek293T,inactive
same,Potency,OV90,inactive
same,Potency,PA-1,inactive
same,Potency,Tov-21-G,inactive
same,Potency,Tov112D,inactive
Cc1ccccc1C1=CCN(C)CC1,Potency,[6],inactive
same,Potency,[1],inactive
same,Potency,[2],inactive
same,Potency,[3],inactive
same,outcome,[8],inactive
same,Potency,[4],inactive
same,Potency,[5],inactive
same,max response,HaCat,-6.61%
same,Potency,CAOV3,inactive
same,Potency,CASKI,inactive
same,Potency,Es-2,inactive
same,Potency,Hek293T,inactive
same,Potency,JEG-3,inactive
same,Potency,OV90,inactive
same,Potency,PA-1,inactive
same,Potency,Tov-21-G,inactive
same,Potency,Tov112D,inactive
CC/C=C/C=C/C1(C)OC(OC)=C(C(=O)C2C(C)C(=O)c3cc(OC)c(O)c(O)c3C2(C)O)C1=O (stereo not drawn),Potency,[6],10 µM (active)
same,Potency,[1],inactive
same,Potency,[2],inactive
same,Potency,[3],inactive
same,outcome,[8],inactive [at 25.7 µM]
same,Potency,[4],1.3 µM (active)
same,Potency,[5],inactive
same,Potency,[7],inactive
same,Potency,C33A,inactive
same,Potency,CAOV3,inactive
same,Potency,CASKI,inactive
same,Potency,Hek293T,inactive
same,Potency,JEG-3,inactive
same,Potency,OV90,inactive
same,Potency,Tov112D,inactive
CO/C1=C\C(C)=C\[C@@H](C)[C@@H](O)[C@@H](C)C/C(C)=C/C=C/[C@H](OC)[C@@H]([C@@H](C)[C@@H](O)[C@H](C)[C@@]2(O)C[C@@H](O)[C@H](C)[C@@H](C(C)C)O2)OC1=O,Potency,[6],inactive
same,Potency,[1],inactive
same,Potency,[3],inactive
same,outcome,[8],inactive
same,Potency,[4],inactive
same,Potency,[5],inactive
same,Potency,[7],inactive
same,Potency,C33A,141 nM (active)
same,Potency,CAOV3,126 nM (active)
same,Potency,CASKI,inactive
same,Potency,Es-2,79.4 nM (active)
same,Potency,Hek293T,100 nM (active)
same,Potency,JEG-3,inactive
same,Potency,OV90,89.1 nM (active)
same,Potency,PA-1,89.1 nM (active)
same,Potency,Tov112D,100 nM (active)
C=C1C(=O)O[C@@H]2[C@H]3C(=C)[C@@H](O)C[C@H]3C(=C)C[C@@H](O)[C@@H]12,Potency,[1],inactive
same,Potency,[2],inactive
same,Potency,[3],inactive
same,outcome,[8],inactive
same,Potency,[4],5.32 µM (active)
same,Potency,[7],inactive
same,max response,HaCat,-4.6%
same,Potency,C33A,inactive
same,Potency,CAOV3,inactive
same,Potency,CASKI,inactive
same,Potency,Es-2,inactive
same,Potency,Hek293T,inactive
same,Potency,JEG-3,inactive
same,Potency,OV90,inactive
same,Potency,PA-1,inactive
same,Potency,Tov112D,inactive
C/C=C(\C)C(O)C(C)/C=C(C)/C=C/C/C(C)=C/Cc1nc(OC)c(OC)c(O[C@@H]2O[C@@H](C)[C@H](O)[C@@H](O)[C@H]2O)c1C (stereo partly drawn),Potency,[6],inactive
same,Potency,[1],inactive
same,Potency,[2],inactive
same,Potency,[3],inactive
same,outcome,[8],inactive
same,Potency,[4],inactive
same,Potency,[5],inactive
same,outcome,HaCat,inactive
same,Potency,CASKI,3.98 µM (active)
same,Potency,OV90,inactive
same,Potency,Tov112D,inactive
CC(=O)NCCCOc1ccc(C(=O)N2CCC(N3C(=O)CCc4ccccc43)CC2)cc1,Potency,[6],inactive
same,Potency,[2],inactive
same,Potency,[3],inactive
same,outcome,[8],inactive
same,Potency,[4],inactive
same,Potency,[5],inactive
same,Potency,[7],inactive
same,max response,NIH3T3,-14%
same,Potency,C33A,inactive
same,Potency,CASKI,inactive
same,Potency,Es-2,inactive
same,Potency,Hek293T,inactive
same,Potency,JEG-3,inactive
same,Potency,OV90,inactive
same,Potency,PA-1,inactive
same,Potency,Tov-21-G,inactive
same,Potency,Tov112D,inactive
C[C@H]1CCC[C@H](O)CCC/C=C/c2cc(O)cc(O)c2C(=O)O1,Potency,[6],inactive
same,Potency,[1],inactive
same,Potency,[2],inactive
same,outcome,[8],inactive
same,Potency,[4],inactive
same,Potency,[5],inactive
same,Potency,[7],inactive
same,outcome,NIH3T3,inactive
same,Potency,C33A,inactive
same,Potency,CAOV3,inactive
same,Potency,CASKI,inactive
same,Potency,Es-2,inactive
same,Potency,Hek293T,inactive
same,Potency,JEG-3,inactive
same,Potency,OV90,inactive
same,Potency,PA-1,inactive
same,Potency,Tov-21-G,inactive
same,Potency,Tov112D,inactive
C[C@H](Nc1ncnc2nc[nH]c12)c1nc2ccc(F)cc2c(=O)n1-c1ccccc1,Potency,[1],inactive
same,Potency,[2],inactive
same,Potency,[3],inactive
same,outcome,[8],inactive
same,Potency,[4],inactive
same,Potency,[7],inactive
same,Potency,NIH3T3,13 µM (active)
same,Potency,C33A,inactive
same,Potency,CAOV3,inactive
same,Potency,CASKI,inactive
same,Potency,Es-2,inactive
same,Potency,JEG-3,inactive
same,Potency,OV90,inactive
same,Potency,PA-1,inactive
same,Potency,Tov-21-G,inactive
same,Potency,Tov112D,inactive
Cc1[nH]c2ccc(Cl)cc2c1CCN(C)C,Potency,[6],inactive
same,Potency,[1],inactive
same,Potency,[2],inactive
same,Potency,[3],inactive
same,outcome,[8],inactive
same,Potency,[4],inactive
same,Potency,[5],inactive
same,Potency,[7],inactive
same,outcome,NIH3T3,inactive
same,Potency,C33A,inactive
same,Potency,CAOV3,inactive
same,Potency,CASKI,inactive
same,Potency,Es-2,inactive
same,Potency,Hek293T,inactive
same,Potency,JEG-3,inactive
same,Potency,OV90,inactive
same,Potency,PA-1,inactive
same,Potency,Tov-21-G,inactive
same,Potency,Tov112D,inactive
